These results are taken from PubChem BioAssay AID1030 (National Center for Advancing Translational Sciences (NCATS), 2008).

Hit rate of the full screen: of about 220,000 compounds, about 16,000 (7.3%) were called active. Where a call stands in place of a potency, no number is given. Roughly 25% stayed inconclusive and do not appear here. The call rests on the fitted dose curve; in most records, active means well fitted inhibition curve with a large enough effect (not every such curve was filed as active); inconclusive means small, poorly fitted or top-dose-only effect, or another doubt; inactive means no such curve, though single readings can be large or run the other way. The full list was thinned out, with actives kept by preference.
Potency means the concentration at half of the fitted maximal effect.

The target in the experiment is Aldehyde dehydrogenase 1A1 (Homo sapiens) (UniProt P00352). Description: qHTS Assay for Inhibitors of Aldehyde Dehydrogenase 1 (ALDH1A1). The settings on record: Purified ALDH1A1, NADH fluorescence, propionaldehyde substrate; series mostly up to 75.3 µM. On the technique in general: Quantitative high-throughput screening tests each substance at several concentrations.
Sequence of Aldehyde dehydrogenase 1A1 (Homo sapiens) (P00352 whole entry, looked up): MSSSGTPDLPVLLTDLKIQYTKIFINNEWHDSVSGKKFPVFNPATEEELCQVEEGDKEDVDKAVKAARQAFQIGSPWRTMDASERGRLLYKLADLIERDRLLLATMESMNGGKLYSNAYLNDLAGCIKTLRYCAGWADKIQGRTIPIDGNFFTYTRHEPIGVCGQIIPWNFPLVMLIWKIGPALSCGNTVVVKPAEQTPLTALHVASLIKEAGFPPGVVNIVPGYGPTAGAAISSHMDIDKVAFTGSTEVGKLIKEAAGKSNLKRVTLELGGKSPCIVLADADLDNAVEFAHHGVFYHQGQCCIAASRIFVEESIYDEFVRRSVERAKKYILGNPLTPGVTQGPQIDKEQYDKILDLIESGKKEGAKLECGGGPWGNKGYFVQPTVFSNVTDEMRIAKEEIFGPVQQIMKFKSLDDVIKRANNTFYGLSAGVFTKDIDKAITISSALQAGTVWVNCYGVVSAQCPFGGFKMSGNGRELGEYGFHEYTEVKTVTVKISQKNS
For the compound `Cn1c2c(c(=O)n(C)c1=O)[C@@H]1c3c(ccc4ccccc34)OC[C@@H]1CO2`, the Potency entry is “inactive”.
Take `CC1(C)Oc2ccc3ccc(=O)oc3c2/C(=C/NCCO)C1=O`: the Potency is 25.1 µM (active).
For `S=c1[nH]nc(CSCc2ccc(Cl)cc2Cl)n1-c1ccccc1` the value was 3.55 µM (active); for `O=C(c1ccc(F)cc1)c1cn(Cc2ccc(F)cc2)c2cc3c(cc2c1=O)OCCO3`, “inactive”.
Next, `CC1(C)C(C=C(Cl)Cl)C1C(=O)N(Cc1ccc(Cl)cc1)C1CCS(=O)(=O)C1` (configuration not stated): “inactive”; `Cc1nn(-c2ccccc2)c(=O)c2noc(C)c12`: “inactive”; `CC1CC(C)CN(C(=O)CSc2nnc(CSc3ncccn3)n2C)C1` (configuration not stated): “inactive”.
Take `CCOC(=O)N1CCN(CC(=O)Nc2ccc(F)cc2)CC1`: the Potency result was “inactive”.
With `COc1ccc(C(=O)N/N=c2\oc3ccccc3cc2C(N)=O)cc1`, the Potency result is “inactive”.
Turning to `CC(=O)CCC(=O)c1ccc2ccccc2c1`, the Potency entry was “inactive”.
For `COc1ccc(-n2c(SCC(=O)Nc3sc4c(c3C#N)CCCC4)nnc2-c2ccc(O)cc2)cc1` the value was “inactive”; for `O=C(COC(=O)c1ccc2c(c1)OCCO2)NCc1ccccc1`, “inactive”; for `COc1cc(NC(=O)COc2ccccc2Cl)ccc1NC(=O)C(C)C`, “inactive”.
For `Cc1ccc(SCC(=O)c2sc(-c3ccccc3)nc2C)cc1` the value was “inactive”; for `OC(COCCC12CC3CC(CC(C3)C1)C2)CN1CCCCC1` (configuration not stated), 20 µM (active).
Next, `COc1ccc(C)cc1NC(=O)CSc1nnc(CC(=O)Nc2ccccc2F)n1C`: “inactive”; `COC(=O)c1cc2n(n1)CCCNC2=O`: “inactive”.
For the compound `CCOc1ccc(-c2nnn(CC(=O)N3CCN(c4ccc(OC)cc4)CC3)n2)cc1OCC`, the Potency result was “inactive”.
As for `C=CCN1C2CCCC1CC(NC(=S)Nc1cccc(OC)c1)C2` (configuration not stated), the Potency entry is “inactive”.
For `CSc1nc(N(C)NC(=O)c2cccc(C)c2)c2ccccc2n1` the value was “inactive”; for `CCN1CCN(CC(=O)c2cc(OC)c(OC)c(OC)c2)CC1`, 28.2 µM (active); for `CC1(C)CC(=O)C(C2c3ccccc3S(=O)(=O)c3ccccc32)C(=O)C1`, “inactive”.
For `O=C1CC(c2c(F)cccc2Cl)C(n2cncn2)C(O)=C1C1NCCc2ccccc21` (configuration not stated) the value was “inactive”.
For `COc1ccccc1NC(=O)CSc1nnc(Cn2nnc(-c3ccccc3)n2)n1-c1ccccc1`, the Potency is 2.82 µM (active).
For `CCC(CC)NC(=O)/C=C/c1cccc([N+](=O)[O-])c1` the value was “inactive”.
Next, `C=CCNC(=S)NNC(=O)c1cc(Cl)ccc1OC`: “inactive”; `COc1ccc(C2CC(c3cccs3)=NN2C(=O)CSc2nnc(N)s2)cc1OC` (configuration not stated): “inactive”; `Cc1cnc(NC(=O)CSc2nnc(-c3ccc(Cl)cc3Cl)n2N)s1`: 20 µM (active).
Next, `CCOc1cc(/C=C(/C#N)c2ccc(Cl)cc2)cc(Cl)c1OCC(=O)O`: “inactive”; `COC(=O)c1ccccc1NC(=O)CSc1nnnn1C`: “inactive”; `Cc1ccc(C(=O)NCC(=O)O)s1`: “inactive”.
Regarding `Cc1nc2cnc(Nc3ccccc3)nc2n(Cc2ccc(F)cc2)c1=O`, the Potency entry was “inactive”.
Next, `OC(COc1ccc(CN2CCSCC2)cc1)CN1CCCCC1` (configuration not stated): “inactive”.
Consider `CC(=O)Cc1nsc(NC(=O)c2ccc(Cl)cc2Cl)n1`, for which the Potency entry was “inactive”.
For `Cn1c(SCC(=O)NC2CCCCC2)nnc1-c1ccc(N)cc1` the value was “inactive”; for `COC(=O)c1sc(C(F)(F)F)c(-c2ccccc2)c1S(=O)(=O)N(C)C`, “inactive”.
Next, `COc1ccccc1C1CCN(c2ccc([N+](=O)[O-])cn2)CC1`: “inactive”.
As for `Cn1cccc1Cc1nnc(SCC(=O)NCCc2ccccc2)n1-c1ccc(F)cc1`, the Potency entry is “inactive”.
Next, `O=C(O)/C=C\C(=O)Nc1ccc(OCc2ccccc2)cc1`: 25.1 µM (active); `COc1cc(C(=O)N(Cc2ccc(N(C)C)cc2)C2CCS(=O)(=O)C2)cc(OC)c1OC` (configuration not stated): “inactive”.
For `CCOC(=O)N1CCN(CCC(=O)Nc2cc(OC)ccc2OC)CC1` the value was “inactive”; for `CCn1cc(C(=O)NCc2ccc3c(c2)OCO3)c2cc(OC)c(OC)cc2c1=O`, “inactive”.
As to `C/C(=N\NC(=O)c1nc(C)cc(C)n1)c1ccccc1`, the Potency result is “inactive”.
For `O=C(COc1ccc(Cl)cc1)NCc1nnc(SCC(=O)NCC2CCCO2)o1` (configuration not stated) the value was “inactive”; for `O=C(Nc1ccccc1Cl)c1ccc2nsnc2c1`, “inactive”; for `CCn1cc(C(=O)NCCCN2CCCCCC2)c(=O)c2cc(S(=O)(=O)N3CCc4ccccc4C3)ccc21`, 7.94 µM (active).
Next, `Cc1cc(Cl)ccc1OCc1nc(-c2ccncc2)no1`: “inactive”; `N#Cc1c(N)nc2c(c1N)CC(C(F)(F)F)O2` (configuration not stated): “inactive”; `CCC1CO/C(=C(\C(=C(Cl)Cl)N2CCOCC2)[N+](=O)[O-])N1` (configuration not stated): “inactive”.
Next, `CC1CCN(S(=O)(=O)c2ccc(S(=O)(=O)NCc3cccnc3)cc2)CC1`: “inactive”; `Cc1cc2oc(=O)cc(-c3ccccc3)c2c(C)c1-c1ccc(OC(F)(F)F)cc1`: “inactive”.
Turning to `CN(C)c1ccc(/C=C2\NC(=S)N(Cc3ccccc3)C2=O)cc1`, the Potency was 11.2 µM (active).
Next, `CC(=O)c1cc(-c2ccccc2)n(CC(=O)NC2CCCCC2)c1C`: “inactive”; `COc1cc(OC)cc(C(=O)OCC(=O)Nc2ccc(F)cc2F)c1`: “inactive”; `COCCNC(=O)c1ccccc1NS(=O)(=O)c1ccc(C)c([N+](=O)[O-])c1`: “inactive”.
In the case of `CCc1ccc(Oc2coc3cc(OC(=O)c4cc5ccccc5oc4=O)ccc3c2=O)cc1`, the Potency entry was “inactive”.
`CCN(CC)CCNC(=O)c1sc2ncn(CC(=O)Nc3ccc(C)c(Cl)c3)c(=O)c2c1C`: the Potency result is “inactive”.
Turning to `COc1ccccc1CC(=O)Nc1ccc([N+](=O)[O-])cc1OC`, the Potency result was “inactive”.
For `Cc1ccc(NC(=S)N(CCCN2CCCC2)Cc2cccn2Cc2ccc(Cl)cc2)cc1` the value was “inactive”; for `S=C(Nc1ccc(Br)cc1Cl)N1CCC2(CC1)OCCO2`, “inactive”.
Consider `CC(=C/c1ccccc1)/C=N/NC(=O)c1cc(C)oc1C`, for which the Potency result was “inactive”.
For `CCN(CC(=O)NCCc1ccccc1)S(=O)(=O)c1ccccc1` the value was 35.5 µM (active).
For `Cc1ccccc1NC(=O)Nc1ccccc1N1CCCCC1` the value was “inactive”; for `O=C(O)CCCCCNc1ncnc2ccc(Br)cc12`, “inactive”.
As for `COC(=O)c1c(C(=O)OC)c(-c2cccc(C)c2)n2c1CS(=O)C2` (configuration not stated), the Potency result is “inactive”.
For `COc1ccc(/C=C/NC(=O)c2ccc(OC)cc2)cc1` the value was 2.82 µM (active); for `COC(=O)c1c(C)[nH]c(C)c1-c1ccc([N+](=O)[O-])cc1`, “inactive”; for `COc1ccc(NC(=O)c2ccc(OC)cc2)cc1`, “inactive”.
For `Cc1cc(O)ccc1NC1=CC(=O)CC(C)(C)C1` the value was “inactive”; for `O=C(NC1(C(F)(F)F)NC(=O)N(C2CCCCC2)C1=O)c1ccco1` (configuration not stated), “inactive”.
Turning to `NS(=O)(=O)c1ccc(NC(=O)COC(=O)c2ccco2)cc1`, the Potency result is “inactive”.
`CCN(CC)S(=O)(=O)c1ccc(NC(=O)c2cccnc2Cl)c(NC(=O)c2cccnc2Cl)c1`: the Potency was 7.08 µM (active).
For `COc1cccc(OC)c1C(=O)NC(=S)Nc1ccc(N2CCOCC2)c(Cl)c1` the value was “inactive”.
Next, `O=C(c1ccco1)N1CCC2(CC1)CCN(c1ncccn1)CC2`: 25.1 µM (active).
For `NS(=O)(=O)c1ccc(CCNC(=O)CCCn2c(SCC(=O)N3CCCC3)nc3ccsc3c2=O)cc1` the value was “inactive”; for `Cc1ccc(OC(=O)c2cc3ccccc3o2)cc1`, “inactive”.
On to `Cc1cccc(C)c1NC(=O)CCCSc1nnc(-c2ccco2)n1-c1ccccc1`, for which the Potency is 25.1 µM (active).
For `C=C(C(C)=O)C(O)c1ccc([N+](=O)[O-])cc1` (configuration not stated) the value was “inactive”; for `CCc1nnc(NC(=O)c2cccc(S(=O)(=O)N(C)c3ccc(OC)cc3)c2)s1`, “inactive”; for `S=C(Nc1ccc2c(c1)OCO2)N1CCCC1`, “inactive”.
Next, `Oc1ccc(N=Cc2sc3ccccc3c2Cl)cc1`: 15 µM (active); `COc1ccc([N+](=O)[O-])cc1NC(=O)CC1SC(=Nc2cccc(C)c2C)N(/N=C(\C)c2ccc(C)cc2)C1=O` (configuration not stated): “inactive”; `O=c1[nH]c(SCc2ccccc2)nnc1-c1ccccc1`: “inactive”.
For `Cn1cc(CN2CCCCC2c2ccccn2)c(-c2ccc3c(c2)OCCO3)n1` (configuration not stated) the value was “inactive”.
Regarding `CCCCN=C1C([N+](=O)[O-])=CC=C2C1=NC1(CCCCC1)N2O`, the Potency is 1.41 µM (active).
For `CCOC(=O)C(=Cc1ccccc1OC)C(=O)OCC` the value was “inactive”; for `COC(=O)C1=C(C)N(C)C(=S)NC1c1ccccc1` (configuration not stated), “inactive”.
Next, `Fc1cccc(Cl)c1CSc1ccc(-c2ccco2)nn1`: 20 µM (active).
For `COc1ccc(/C=N/NC(=O)c2ccc(Cl)cc2)cc1COC(C)=O` the value was “inactive”; for `COc1cccc(CN(C)CC(=O)NCc2ccccc2Cl)c1OC`, “inactive”; for `CCOC(=O)C1=C(C)Nc2sc(C(=O)c3ccc(Br)cc3)c(N)c2C1c1ccc(C(=O)OC)cc1` (configuration not stated), “inactive”.
For the compound `CN(C)CCn1c(=S)[nH]c2ccc(Cl)cc2c1=O`, the Potency result is “inactive”.
Next, `O=C(NNC(=O)c1cnccc1C(F)(F)F)c1ccc(Cl)cc1`: “inactive”; `COc1ccc(C(=O)NC(=S)Nc2ccc(N3CCCC3)cc2)cc1OC`: 3.55 µM (active); `CCC1(CC)NC(=O)N(Cc2nc3ccccc3s2)C1=O`: “inactive”.
Next, `Cn1ccc(=NC=C(C#N)C#N)c2ccccc21`: “inactive”; `CCOC(=O)CN/C=C(\C#N)c1ccc(F)cc1`: “inactive”.
Next, `CCn1c(SCC(=O)N(C)C2CCS(=O)(=O)C2)nnc1-c1cccs1` (configuration not stated): “inactive”; `Cc1ccc2[nH]c3c(c2c1)CN(C(=O)CN1CCN(c2ccccc2)CC1)CC3`: 17.8 µM (active); `CCOc1ccc(CCN2C(=O)c3cccnc3C2=O)cc1OCC`: “inactive”.
Take `Cc1c(Cl)cccc1NC(=O)Nc1ccc(C(=O)N2CCCC2)cc1`: the Potency is 20 µM (active).
`O=C(CN1CCN(C/C=C/c2ccccc2)CC1)Nc1ccc(F)cc1F`: the Potency entry was “inactive”.
For `Cc1ccc(SCCC(=O)NCc2ccccn2)cc1`, the Potency entry was “inactive”.
For `O=C(Nc1ccccc1N1CCN(C(=O)c2ccccc2)CC1)c1ccc2c(c1)OCO2` the value was 10 µM (active).
On to `O=C(c1cn2ccccc2n1)N1CCc2c([nH]c3ccccc23)C1c1ccccn1` (configuration not stated), for which the Potency result is “inactive”.
Next, `Cc1ccc(-c2nc(C)sc2CC(=O)OCC(=O)Nc2c(F)cccc2F)cc1`: “inactive”.
Next, `Cc1ccc(-c2noc(CSc3nnnn3-c3ccccc3)n2)cc1`: 7.08 µM (active).
